# Source: the supplement of paper PMC10037445
# ± gives the standard deviation of the averaged measurements. The full ranking holds about 2,900 compounds; the median of “IRF Lucia reporter activity, fold change vs agonist alone” is about 0.9, and the highest 2% start at about 2.8. The full list was thinned out, with the highest values kept by preference.
# Assays:
# [1] = test system: RAW-Dual; test: IRF Lucia reporter activity, fold change vs agonist alone; cytotoxicity flag (confluency mask): not cytotoxic; higher = enhanced IRF activity
# In short: (§1)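 RAW-Dual macrophages (50,000 cells/well in DMEM, 384-well plates) received 50 nL of library stock by pin tool, then a PRR agonist 1 h later, and were kept at 37 °C, 5% CO2. After 20 hours, supernatant was read for IRF by QuantiLuc luminescence and for NF-κB by QuantiBlue absorbance at 620 nm. Reporter activity is fold change over agonist-alone wells. Cytotoxic wells had IncuCyte confluency below 70% of agonist controls in both mask sets.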
# [2] = test system: RAW-Dual; test: IRF Lucia reporter activity, fold change vs agonist alone; higher = enhanced IRF activity; details: library stock concentration (final ~1000-fold dilution): 10 mM, agonist: MPLA (TLR4) […]
# In short: as §1
# [3] = test system: RAW-Dual; test: IRF Lucia reporter activity, fold change vs agonist alone; cytotoxicity flag (confluency mask): cytotoxic (confluency <70% of control); higher = enhanced IRF activity
# In short: as §1
# [4] = agonist: 3'3'-cGAMP (STING) 10 ug/mL
# [5] = cytotoxicity flag (confluency mask): cytotoxic (confluency <70% of control)
# [6] = cytotoxicity flag (confluency mask): not cytotoxic
smiles,measurement,setting,value
CN1C(=O)NC(Cc2c[nH]c3c(Cl)cccc23)C1=O (centres undefined) (library stock concentration (final ~1000-fold dilution): 10 mM),IRF Lucia reporter activity,[1]; [4],0.896
same,IRF Lucia reporter activity,[1]; agonist: LPS (TLR4) 0.1 ug/mL,0.697
CN1C(=O)C(Cc2c[nH]c3ccccc23)NC1=S (centres undefined) (library stock concentration (final ~1000-fold dilution): 10 mM),IRF Lucia reporter activity,[1]; [4],0.553
same,IRF Lucia reporter activity,[1]; agonist: LPS (TLR4) 0.1 ug/mL,3.04
CC(C)CC1NC(=O)C(C(C)C)NC(=O)C2CCCN2C(=O)C(CC(=O)O)NC(=O)C(Cc2c[nH]c3ccccc23)NC1=O (centres undefined) (library stock concentration (final ~1000-fold dilution): 10 mM),IRF Lucia reporter activity,[1]; [4],1.23
same,IRF Lucia reporter activity,[1]; agonist: LPS (TLR4) 0.1 ug/mL,1.01
CC(=O)OCC1OC([S-])C(OC(C)=O)C(OC(C)=O)C1OC(C)=O.CCP(CC)CC.[Au+] (centres undefined),IRF Lucia reporter activity,[2]; [5],0.0231
CC(=O)OCC1OC([S-])C(OC(C)=O)C(OC(C)=O)C1OC(C)=O.CCP(CC)CC.[Au+] (centres undefined) (library stock concentration (final ~1000-fold dilution): 10 mM),IRF Lucia reporter activity,[3]; [4],0.0169
same,IRF Lucia reporter activity,[3]; agonist: LPS (TLR4) 0.1 ug/mL,0.0188
CC(=O)OC1CC/C(C)=C/CC/C(C)=C/CC2(C(C)C)CCC1(C)O2 (centres undefined) (library stock concentration (final ~1000-fold dilution): 10 mM),IRF Lucia reporter activity,[1]; [4],0.818 ± 0.25
same,IRF Lucia reporter activity,[1]; agonist: LPS (TLR4) 0.1 ug/mL,0.744 ± 0.15
O=C(/C=C/c1ccc(O)c(O)c1)O[C@@H]1C[C@@](O)(C(=O)O)C[C@@H](O)[C@@H]1O (library stock concentration (final ~1000-fold dilution): 10 mM),IRF Lucia reporter activity,[1]; [4],1.02
same,IRF Lucia reporter activity,[1]; agonist: LPS (TLR4) 0.1 ug/mL,1.23
CC(C)(C)NC(=O)C1CN(Cc2cccnc2)CCN1CC(O)CC(Cc1ccccc1)C(=O)NC1c2ccccc2CC1O.O=S(=O)(O)O (centres undefined) (library stock concentration (final ~1000-fold dilution): 10 mM),IRF Lucia reporter activity,[1]; [4],1.1
same,IRF Lucia reporter activity,[1]; agonist: LPS (TLR4) 0.1 ug/mL,0.77
CS(=O)(=O)O.Cc1c(O)cccc1C(=O)NC(CSc1ccccc1)C(O)CN1CC2CCCCC2CC1C(=O)NC(C)(C)C (centres undefined) (library stock concentration (final ~1000-fold dilution): 10 mM),IRF Lucia reporter activity,[1]; [4],0.918
same,IRF Lucia reporter activity,[1]; agonist: LPS (TLR4) 0.1 ug/mL,3.62
CS(=O)(=O)O.Cc1c(O)cccc1C(=O)NC(CSc1ccccc1)C(O)CN1CC2CCCCC2CC1C(=O)NC(C)(C)C (centres undefined),IRF Lucia reporter activity,[2]; [6],2.24
CC(C)c1nc(CN(C)C(=O)NC(C(=O)NC(Cc2ccccc2)CC(O)C(Cc2ccccc2)NC(=O)OCc2cncs2)C(C)C)cs1 (centres undefined) (library stock concentration (final ~1000-fold dilution): 10 mM),IRF Lucia reporter activity,[1]; [4],0.757
same,IRF Lucia reporter activity,[1]; agonist: LPS (TLR4) 0.1 ug/mL,1.34
CC(C)c1nc(CN(C)C(=O)NC(C(=O)NC(Cc2ccccc2)CC(O)C(Cc2ccccc2)NC(=O)OCc2cncs2)C(C)C)cs1 (centres undefined),IRF Lucia reporter activity,[2]; [6],1.07
Cc1cc(C(=O)NC(C)(C)C)cc(C#Cc2ccc3c4c(oc3c2)C(C)(C)c2cc(NS(C)(=O)=O)ccc2C4=O)n1 (library stock concentration (final ~1000-fold dilution): 10 mM),IRF Lucia reporter activity,[1]; [4],0.196
same,IRF Lucia reporter activity,[1]; agonist: LPS (TLR4) 0.1 ug/mL,0.504
CCC1=CC2CN(C1)Cc1c([nH]c3ccccc13)C(C(=O)OC)(c1cc3c(cc1OC)N(C)C1C(O)(C(=O)OC)C(OC(C)=O)C4(CC)C=CCN5CCC31C54)C2 (centres undefined) (library stock concentration (final ~1000-fold dilution): 10 mM),IRF Lucia reporter activity,[3]; [4],0.371
same,IRF Lucia reporter activity,[3]; agonist: LPS (TLR4) 0.1 ug/mL,2.95
CCC1(O)CC2CN(CCc3c([nH]c4ccccc34)C(C(=O)OC)(c3cc4c(cc3OC)N(C)C3C(O)(C(=O)OC)C(OC(C)=O)C5(CC)C=CCN6CCC43C65)C2)C1.O=S(=O)(O)O (centres undefined),IRF Lucia reporter activity,[2]; [5],2.07
CCC1(O)CC2CN(CCc3c([nH]c4ccccc34)C(C(=O)OC)(c3cc4c(cc3OC)N(C)C3C(O)(C(=O)OC)C(OC(C)=O)C5(CC)C=CCN6CCC43C65)C2)C1.O=S(=O)(O)O (centres undefined) (library stock concentration (final ~1000-fold dilution): 10 mM),IRF Lucia reporter activity,[3]; [4],0.226
same,IRF Lucia reporter activity,[3]; agonist: LPS (TLR4) 0.1 ug/mL,2.16
CCC1(O)CC2CN(CCc3c([nH]c4ccccc34)C(C(=O)OC)(c3cc4c(cc3OC)N(C=O)C3C(O)(C(=O)OC)C(OC(C)=O)C5(CC)C=CCN6CCC43C65)C2)C1.O=S(=O)(O)O (centres undefined),IRF Lucia reporter activity,[2]; [6],1.06
CCC1=CC2CN(C1)Cc1c([nH]c3ccccc13)C(C(=O)OC)(c1cc3c(cc1OC)N(C)C1C(O)(C(=O)OC)C(OC(C)=O)C4(CC)C=CCN5CCC31C54)C2 (centres undefined),IRF Lucia reporter activity,[2]; [5],2.68
CCC1(O)CC2CN(CCc3c([nH]c4ccccc34)C(C(=O)OC)(c3cc4c(cc3OC)N(C=O)C3C(O)(C(=O)OC)C(OC(C)=O)C5(CC)C=CCN6CCC43C65)C2)C1.O=S(=O)(O)O (centres undefined) (library stock concentration (final ~1000-fold dilution): 10 mM),IRF Lucia reporter activity,[1]; [4],0.107
same,IRF Lucia reporter activity,[1]; agonist: LPS (TLR4) 0.1 ug/mL,2.02
CCCCS(=O)(=O)NC(Cc1ccc(OCCCCC2CCNCC2)cc1)C(=O)O.Cl.O (centres undefined) (library stock concentration (final ~1000-fold dilution): 10 mM),IRF Lucia reporter activity,[1]; [4],0.894
same,IRF Lucia reporter activity,[1]; agonist: LPS (TLR4) 0.1 ug/mL,1.35
